Data from the supplement of paper PMC9262897, “Low-cost anti-mycobacterial drug discovery using engineered E. coli” (Nature Communications, 2022).
Where a name gives a salt, the structure may show the parent alone. ± gives the standard deviation of the averaged measurements.

System: E. coli TESEC Mtb DapB
Experiment: growth (OD600 after 10 h); higher = more growth (less inhibition)
Details: arabinose induction (level): Low; compound 0.1 mM; raw OD600 reference: median of DMSO wells 0.227, cell-free background 0.041
Description: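 TESEC E. coli strains in which the native enzyme is deleted and replaced by arabinose-inducible Mtb Asd, DapB, CysH or TrpD, each grown in its selective medium. Strains were screened against the Prestwick library at 0.1 mM and 1% DMSO in 384-well format at low and high arabinose induction. Growth is read as OD600 after 10 h in triplicate.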

Q: How did the growth turn out when CCCc1ncc(C[n+]2ccccc2C)c(N)n1 [Amprolium hydrochloride] was run?
A: 0.228 ± 0.05

Q: Which growth does the source give for COC1=C(OC)C(=O)C(CCCCCCCCCCO)=C(C)C1=O [Idebenone] here?
A: 0.066 ± 0.0091

Q: For CC(N/C(=N\C#N)Nc1ccncc1)C(C)(C)C (configuration not stated) [Pinacidil], which growth is on record?
A: 0.232 ± 0.022

Q: With C[C@H]1C[C@H]2[C@@H]3CCC4=CC(=O)C=C[C@]4(C)[C@@]3(F)[C@@H](O)C[C@]2(C)[C@@]1(O)C(=O)CO [Betamethasone] as the molecule, how does the growth read?
A: 0.211 ± 0.064

Q: Which growth does the source give for Fc1ccc(C(c2ccc(F)cc2)N2CCN(C/C=C/c3ccccc3)CC2)cc1 [Flunarizine dihydrochloride] here?
A: 0.163 ± 0.065

Q: For CCC(NC(C)C)C(O)c1ccc(O)c(O)c1 (configuration not stated) [Isoetharine mesylate salt], which growth is on record?
A: 0.226 ± 0.031

Q: For C[C@H]1O[C@@H](O[C@H]2[C@@H](O)C[C@H](O[C@H]3[C@@H](O)C[C@H](O[C@H]4CC[C@@]5(C)[C@H](CC[C@@H]6[C@@H]5C[C@@H](O)[C@]5(C)[C@@H](C7=CC(=O)OC7)CC[C@]65O)C4)O[C@@H]3C)O[C@@H]2C)C[C@H](O)[C@@H]1O [Digoxin], which growth is on record?
A: 0.236 ± 0.045

Q: CC(C)(O/N=C(\C(=O)N[C@@H]1C(=O)N2C(C(=O)[O-])=C(C[n+]3ccccc3)CS[C@H]12)c1csc(N)n1)C(=O)O [Ceftazidime pentahydrate] was tested. Which growth did it give?
A: 0.0547 ± 0.0049

Q: For Cc1cccc(C)c1NC(=O)C(C)N (configuration not stated) [Tocainide hydrochloride], which growth is on record?
A: 0.244 ± 0.06

Q: Which growth does the source give for CCCCNc1cc(C(=O)O)cc(S(N)(=O)=O)c1Oc1ccccc1 [Bumetanide] here?
A: 0.215 ± 0.038

Q: How did the growth turn out when CCCSc1ccc2[nH]c(NC(=O)OC)nc2c1 [Albendazole] was run?
A: 0.25 ± 0.025

Q: For O=c1[nH]cc(F)c(=O)[nH]1 [5-fluorouracil], which growth is on record?
A: 0.142 ± 0.013

Q: With CCN(CC)CCOC(=O)C(c1ccccc1)c1ccccc1 [Adiphenine hydrochloride] as the molecule, how does the growth read?
A: 0.223 ± 0.046

Q: CCCCc1cc2ccccc2c(OCCN(C)C)n1 [Dimethisoquin hydrochloride] was tested. Which growth did it give?
A: 0.184 ± 0.012

Q: Nc1ccc(S(=O)(=O)Nc2nccs2)cc1 [Sulfathiazole] was tested. Which growth did it give?
A: 0.199 ± 0.025

Q: How did the growth turn out when Nc1c2c(nc3ccccc13)CCCC2 [Tacrine hydrochloride] was run?
A: 0.228 ± 0.014

Q: How did the growth turn out when O=C(O)c1cc(/N=N/c2ccc(S(=O)(=O)Nc3ccccn3)cc2)ccc1O [Sulfasalazine] was run?
A: 0.231 ± 0.03

Q: For Oc1c(Cl)cc(Cl)c(Cl)c1Cc1c(O)c(Cl)cc(Cl)c1Cl [Hexachlorophene], which growth is on record?
A: 0.053 ± 0.00044

Q: Which growth does the source give for CC(C)(C)NC(=O)[C@@H]1C[C@@H]2CCCC[C@@H]2CN1C[C@@H](O)[C@H](Cc1ccccc1)NC(=O)[C@H](CC(N)=O)NC(=O)c1ccc2ccccc2n1 [Saquinavir mesylate] here?
A: 0.0578 ± 0.0085

Q: CN1CCN(C2=Nc3cc(Cl)ccc3Nc3ccccc32)CC1 [Clozapine] was tested. Which growth did it give?
A: 0.205 ± 0.0082

Q: With COc1ccc(C2CNC(=O)C2)cc1OC1CCCC1 (configuration not stated) [Rolipram] as the molecule, how does the growth read?
A: 0.217 ± 0.0081

Q: How did the growth turn out when C[C@H](Cc1cc2c(c(C(N)=O)c1)N(CCCO)CC2)NCCOc1ccccc1OCC(F)(F)F [Silodosin] was run?
A: 0.206 ± 0.033

Q: COCCCOc1ccnc(C[S+]([O-])c2nc3ccccc3[nH]2)c1C (configuration not stated) [Rabeprazole Sodium salt] was tested. Which growth did it give?
A: 0.207 ± 0.0085

Q: Which growth does the source give for O=C(O)c1cccnc1Nc1cccc(C(F)(F)F)c1 [Niflumic acid] here?
A: 0.209 ± 0.022

Q: How did the growth turn out when C[C@]12CC[C@@H]3c4ccc(O)cc4C[C@@H](CCCCCCCCC[S+]([O-])CCCC(F)(F)C(F)(F)F)[C@H]3[C@@H]1CC[C@@H]2O (some centres not stated) [Fulvestrant] was run?
A: 0.258 ± 0.091

Q: How did the growth turn out when CC(C)(C)NCC(O)COc1cccc2c1CC(O)C(O)C2 (configuration not stated) [Nadolol] was run?
A: 0.259 ± 0.018

Q: For CCc1cccc(CC)c1NC(=O)CN(CC(=O)O)CC(=O)O [Etifenin], which growth is on record?
A: 0.196 ± 0.003

Q: With CCC(=O)[C@@]1(C)[C@H](C)C[C@H]2[C@@H]3CCC4=CC(=O)C=C[C@]4(C)[C@H]3[C@@H](O)C[C@@]21C [Rimexolone] as the molecule, how does the growth read?
A: 0.209 ± 0.026

Q: For Cc1cn([C@H]2C[C@H](N=[N+]=[N-])[C@@H](CO)O2)c(=O)[nH]c1=O [Zidovudine, AZT], which growth is on record?
A: 0.0825 ± 0.0056

Q: How did the growth turn out when O=C(CCCCCCC(=O)Nc1ccccc1)NO [Vorinostat] was run?
A: 0.204 ± 0.0056

Q: For CN/C(=N\CCSCc1nc[nH]c1C)NC#N [Cimetidine], which growth is on record?
A: 0.206 ± 0.025

Q: O=C(N[C@H](CO)[C@H](O)c1ccc([N+](=O)[O-])cc1)C(Cl)Cl [Chloramphenicol] was tested. Which growth did it give?
A: 0.0578 ± 0.015
